Most compounds without a hit are left out; they make up all but 2.9% or so of the library.
Pol eta inh-1: qHTS for Inhibitors of Polymerase Eta. recombinant Pol eta, fluorescent DNA replication assay. Potency, µM (series often up to 114 µM), without a hit: at the highest dose activity change, negative = inhibition, hits mostly inhibitors. actives 1.2% (n = 390,000). AID 588591, 2011; further: potency means the concentration at half of the fitted maximal effect; on the % scale 0 is the no-effect control and ±100 the full control effect
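Pol eta (10 nM) was preincubated with compounds for 15 min at room temperature, after which fluorescent replication substrate (50 nM final) was added to start the reaction. Fluorescence was read kinetically at 0 and 10 min.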
POLK inh: qHTS for Inhibitors of Polymerase Kappa. DNA polymerase kappa (Homo sapiens), Q9UBT6. purified Pol kappa, fluorescent DNA synthesis assay, 10 min. Potency, µM (top dose mostly 107 µM), inactives show at the highest dose activity, negative = inhibition, actives largely listed as inhibitors. actives 0.53% (n = 400,000); further: potency means the concentration at half of the fitted maximal effect; on the % scale 0 is the no-effect control and ±100 the full control effect
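Kinetic fluorescence readout at 0 and 10 min followed reaction start with substrate at 50 nM final. Beforehand, enzyme (10 nM Pol kappa) stood 15 min with compound at room temperature; buffer-only wells were negative controls.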
12-LOX inh: Primary qHTS assay for inhibitors of human arachidonate 12S-lipoxygenase (ALOX12): Round 2. Polyunsaturated fatty acid lipoxygenase ALOX12 (Homo sapiens), P18054. purified 12hLO, xylenol orange hydroperoxide absorbance. Potency, µM (titrated, usually from 108 µM), inactives show at the highest dose activity change, negative = inhibition, hits mostly inhibitors. actives 1.1% (n = 580,000). AID 1671190, 2021; further: potency means the concentration at half of the fitted maximal effect; on the % scale 0 is the no-effect control and ±100 the full control effect
Target sequence (P18054 whole entry, looked up): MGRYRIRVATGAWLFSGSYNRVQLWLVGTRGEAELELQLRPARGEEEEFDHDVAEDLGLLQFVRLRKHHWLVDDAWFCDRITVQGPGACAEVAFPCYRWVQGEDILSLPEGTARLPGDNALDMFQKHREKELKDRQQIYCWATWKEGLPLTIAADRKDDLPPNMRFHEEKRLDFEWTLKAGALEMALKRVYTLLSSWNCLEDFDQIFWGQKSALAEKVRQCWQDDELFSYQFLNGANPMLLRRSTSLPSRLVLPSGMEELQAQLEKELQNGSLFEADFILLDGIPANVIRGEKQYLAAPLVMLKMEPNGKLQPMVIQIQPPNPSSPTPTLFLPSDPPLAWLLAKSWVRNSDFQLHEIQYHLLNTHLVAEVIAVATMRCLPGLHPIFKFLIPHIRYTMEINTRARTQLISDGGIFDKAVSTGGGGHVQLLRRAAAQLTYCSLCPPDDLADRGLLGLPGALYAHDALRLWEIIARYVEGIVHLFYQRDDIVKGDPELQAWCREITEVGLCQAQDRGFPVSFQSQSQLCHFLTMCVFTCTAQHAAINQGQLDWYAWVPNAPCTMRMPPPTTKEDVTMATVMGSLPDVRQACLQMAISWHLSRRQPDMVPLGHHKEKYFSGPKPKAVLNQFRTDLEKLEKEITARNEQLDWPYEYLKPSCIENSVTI
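Hydroperoxide product was detected by ferrous iron/xylenol orange as the 573 to 405 nm absorbance ratio. Arachidonic acid at 40 uM (final) was turned over for 30 min at room temperature by 150 nM human 12hLO, pH 7.0 Hepes buffer, after 15 min compound preincubation.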
PI5P4K alpha inh: qHTS for Inhibitors of phosphatidylinositol 5-phosphate 4-kinase (PI5P4K) | Phosphatidylinositol 5-phosphate 4-kinase type-2 alpha (Homo sapiens), P48426 | actives 1.2% (n = 330,000) | AID 652105, 2013 | max response, % | PI5P4Kalpha enzyme, ADP-Glo luminescence, 60 min; stronger effect = lower value; active means max response of -50% or lower; inconclusive means between -30% and -50%; inactive means -30% or higher; further: value at the top dose of about 77 µM; on the % scale 0 is the no-effect control and ±100 the full control effect
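qHTS, 1536-well: enzyme/substrate mix, compound by pin tool, 5 microM ATP final; RT 60 min; ADP-Glo reagents 1 (45 min) then 2 (30 min); luminescence.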
POLB inh: qHTS Assay for Inhibitors of DNA Polymerase Beta; P06746; Pol beta primer extension/strand displacement, fluorescence kinetic; Potency, µM (series often up to 114 µM), for inactives: at the highest dose activity change, negative = inhibition, hits mostly inhibitors; actives 1.3% (n = 340,000); AID 485314, 2010; further: potency means the concentration at half of the fitted maximal effect; on the % scale 0 is the no-effect control and ±100 the full control effect
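Preincubation: enzyme (10 nM) with compound, 15 min, RT. Reaction: substrate added to 50 nM final. Reads: 0 and 10 min. Analysis: normalized, Hill fit.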
POLI inh: qHTS for Inhibitors of Polymerase Iota; actives 1% (n = 390,000); DNA polymerase iota (Homo sapiens), Q9UNA4; Pol iota fluorescent replication assay, 10 min; AID 588590, 2011; Potency, µM (series often up to 115 µM), for the others: top-dose activity, negative = inhibition, usual class: inhibitors; further: potency means the concentration at half of the fitted maximal effect
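Pol iota at 10 nM preincubated 15 min with compounds at room temperature; reaction started with fluorescent substrate, 50 nM final. Fluorescence read kinetically at 0 and 10 min; buffer-only wells as negative control.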
Pol iota confirm: qHTS for Inhibitors of Polymerase Iota: Confirmatory Assay for Cherry-picked Compounds. shares compounds with POLK inh. Pol iota primer extension, TAMRA/BHQ fluorescence. Potency, µM, actives largely listed as inhibitors. actives 77% (n = 1,500). AID 720496, 2013; further: potency means the concentration at half of the fitted maximal effect
GALK inh confirm: Confirmation Assay for Inhibitors of Human Galactokinase (GALK); AID 2015, 2009; purified GALK, Kinase-Glo ATP depletion luminescence; Potency, µM (highest dose often 115 µM), without a hit: at the highest dose activity, negative = inhibition, usual class: inhibitors; actives 70% (n = 150); shares compounds with Pol eta inh-1
Redox cycling: Confirmatory Assay for Inhibitors of Human Galactokinase (GALK): Phenol-HRP redox assay counterscreen; Potency, µM (doses to about 115 µM), for inactives: at the top dose activity change, negative = H2O2 signal, hits mostly inhibitors; AID 2035, 2009; actives 40% (n = 150); shares compounds with Pol eta inh-1; Phenol red-HRP H2O2 redox cycling, absorbance 600 nm
HEK293 tox: Secondary Assay for Inhibitors of Human Galactokinase (GALK): HEK-293 Cell Viability Assay; shares compounds with Pol eta inh-1; HEK-293 viability, ATP luminescence (CellTiter-Glo), 24/48 h; Potency, µM (titrated, usually from 46.1 µM), inactives show at the highest dose activity change, negative = cytotoxicity, most hits filed as inhibitors; actives 10% (n = 170); AID 2547, 2010; further: potency means the concentration at half of the fitted maximal effect; on the % scale 0 is the no-effect control and ±100 the full control effect
Pol eta inh-2: qHTS for Inhibitors of Polymerase Eta: Confirmatory Assay for Cherry-picked Compounds; shares compounds with Pol eta inh-1; AID 720502, 2013; actives 64% (n = 2,600); Potency, µM, most hits filed as inhibitors; Pol eta primer extension, TAMRA/BHQ fluorescence, 10 min; further: potency means the concentration at half of the fitted maximal effect
Numbers without * were called inactive; u = inconclusive; x = not tested or not shown; [ ] = dose if it differs, or a comment. Unless noted, the call rests on the fitted dose curve; in most records, active means well fitted curve in the direction sought with a large enough effect; inconclusive means small, poorly fitted or top-dose-only effect, or another doubt; inactive means no such curve, though single readings can be large; an effect the other way counts as inactive or inconclusive.

SMILES	Pol eta inh-1	POLK inh	12-LOX inh	PI5P4K alpha inh	POLB inh	POLI inh	Pol iota confirm	Pol eta inh-2	others
Cc1[nH]n(-c2ccccc2)c(=O)c1C(c1ccccc1[N+](=O)[O-])C(C#N)C#N (centres undefined)	-7%	4%	0%	-9	28%	6%	x	x
O=c1nc2cccc3c2=c(/c1=C(\O)c1ccccc1)c1ccccc1c3=O	50µM*	7%[60.1 µM]	-13%	-14	10µM*	45%	u	x
N#C/C(=C\c1ccc([N+](=O)[O-])o1)C(=O)Nc1ccc(F)cc1	22µM*	79µM*	45µM*	-84*	40µM*	u	u	48*
CCOc1ccc(OC(=O)c2ccccc2C(=O)c2ccccc2)cc1	x	x	-43%	x	x	x	x	x
CCCc1cc(=O)oc2cc(OCC(=O)Nc3ccc(S(N)(=O)=O)cc3)ccc12	10µM*	40µM*	u	-4	89µM*	5µM*	38*	x
C=CCc1cccc2cc(C(=O)Nc3ccc(CC(=O)O)cc3)c(=O)oc12	35µM*	u	-21%	-28	22µM*	u	u	67*
CC1(C)CC(=O)C2=C(C1)NC(Nc1nc3ccccc3o1)=NC2c1cccc(F)c1 (centres undefined)	x	-23%	x	x	x	36%	x	x	HEK293 tox=-3%
CCOc1cc(/C=N/Nc2nn3cnnc3c3ccccc23)ccc1O	u	-39%	1%	-3	u	u	x	x
COc1ccc(NC(=O)c2cc3c(s2)CN(C2CCCC2)C3)c(C)c1	x	x	-16%	x	x	x	x	x
N#C/C(=C/c1ccccc1OCc1cccc(C(F)(F)F)c1)C(=O)NCc1ccc(F)cc1	x	x	12%	x	x	x	x	x
N#C/C(=C\c1ccc(O)c(O)c1)C(=O)Nc1cccc2ncccc12	2.8µM*	4µM*	u	-72*	0.79µM*	3.2µM*	6.7*	3.8*
FC(F)(F)c1cccc(Nc2cnc3ccc(N4CCOCC4)nn23)c1	x	x	9%[176 µM]	x	x	x	x	x
CCCCn1cnc2c1c(=O)n(CC(=O)NC1CCC(C)CC1)c(=O)n2CCC (centres undefined)	x	x	-3%	x	x	x	x	x

Assay outcomes from PubChem BioAssay.
